In PubChem BioAssay AID463173 (ICCB-Longwood Screening Facility, Harvard Medical School, 2010) one finds survival data, which are given here for 34 molecules.

Out of some 52,000 compounds screened, about 4,300 (8.3%) were called active. No stated cut-off is given here; in the data, active means survival mostly below about 52% (no sharp cut-off); inactive means mostly above about 56%. Only a selection was taken, and actives are over-represented in it overall.

This test relates to DeltatarO mutant. The experiment in a line: growth inhibition of S. aureus wild type versus tarO mutant, primary screen, teichoic acid synthesis inhibitors, RN4220, OD600 (AID 463173). The following applies: OD600, 18 h, stronger effect = lower value, screened at 18.75 µg/mL (by protocol).
For the molecule `COc1ccc(Br)cc1C(=O)Nc1ccc2oc(-c3cccnc3)nc2c1`, the survival was 117% (inactive).

As for `COC(=O)c1ccc(NC(=O)CSc2nc(C)cc(C)c2C(=O)Nc2ccccc2)cc1`, the survival was 44% (inactive).

With `CCN(CC)CCN(C(=O)c1ccco1)c1nc2ccc(Cl)cc2s1`, the survival is 66% (inactive).

Turning to `CCOC(=O)c1ccc(OC(=O)c2cn(-c3cccc(OC)c3)c(=O)c3ccccc23)cc1`, the survival is 85% (inactive).

Regarding `COc1ccc(S(=O)(=O)NCCc2cn3ccsc3n2)cc1OC`, the survival is -1% (active).

As to `COc1cccc(CNC(=O)CSC2=Nc3ccccc3C3=NC(C)C(=O)N23)c1OC` (centres undefined), the survival was 124% (inactive).

`COc1cccc(CNS(=O)(=O)c2cnc(N)nc2)c1`: the survival was 64% (inactive).

Consider `CCOC(=O)c1cnc2c(CC)cccc2c1NCCO`, for which the survival was 95% (inactive).

For `COc1ccc(OC)c(CNC(=O)CCn2c(=O)c3cccn3c3ccc(F)cc32)c1`, the survival was 58% (inactive).

Regarding `CCOc1ccc(NS(=O)(=O)c2ccc3[nH]cc(C(=O)N(C)Cc4ccccc4)c(=O)c3c2)cc1`, the survival is 6% (active).

Regarding `O=C(CSc1nnc(CNC(=O)c2c(F)cccc2Cl)o1)Nc1cccc(F)c1`, the survival is 82% (inactive).

Consider `Cc1cccc(C(=O)Nc2sc3c(c2C(=O)N2CCCCC2)CCC(C)C3)c1` (centres undefined), for which the survival is -6% (active).

`CCC1CCCCN1C(=O)Cn1c(=O)n(CCCCCC(=O)NCc2ccc(F)cc2)c(=O)c2sccc21` (centres undefined): the survival is 170% (inactive).

As for `Cc1ccc(C)c(N2CCN(C(=O)c3ccc4c(Cl)c5c(nc4c3)CCCC5)CC2)c1`, the survival was 98% (inactive).

Regarding `CCc1sc(Nc2cccc(Cl)c2C)nc1-c1cc2cccc(OC)c2oc1=O`, the survival was 67% (inactive).

`COc1ccccc1NC(=O)CSC1=Nc2ccccc2C2=NC(CC(=O)NCCc3ccccc3)C(=O)N12` (centres undefined): the survival is 85% (inactive).

As to `O=C(Nc1ccc(Cl)cc1)N1CCC(CN2CCCC2)CC1`, the survival was 84% (inactive).

On to `Cc1ccc(C2=NN(CC(=O)NCCC(C)C)C(=O)CC2)cc1`, for which the survival is 37% (active).

As for `COc1cccc(C2C(C(=O)Nc3cccnc3)=C(C)Nc3nc(SCc4ccccc4)nn32)c1` (centres undefined), the survival was 81% (inactive).

As for `CC(=O)N1CCc2cc(Br)cc(S(=O)(=O)N3CCC(C(=O)Nc4cccc(C)c4C)CC3)c21`, the survival is 75% (active).

As for `CN(C(=O)c1cc(-c2ccccc2)on1)C1CCCCC1`, the survival is 91% (inactive).

For the molecule `COc1ccccc1/C=C/c1nc(C#N)c(NCC(C)C)o1`, the survival was 47% (active).

Turning to `Cc1cccc(NC(=O)c2sc3nc(-c4cc5ccc(O)cc5oc4=O)[nH]c(=O)c3c2C)c1`, the survival was 46% (inactive).

As to `COc1cccc(NC(=O)Cn2c(=O)n(-c3ccc(C)cc3)c(=O)c3ccc(C(=O)NCc4ccco4)cc32)c1`, the survival is 80% (inactive).

Turning to `O=C(NCC(c1cccnc1)N1CCN(c2ccccc2F)CC1)c1ccc(F)cc1` (centres undefined), the survival is 92% (inactive).

Regarding `Cc1ccc2cc(CN(CC3CCCO3)C(=O)C3CCC3)c3nnnn3c2c1` (centres undefined), the survival is 95% (inactive).

In the case of `Cc1occc1-c1nnc(SCC(=O)NCc2ccc3c(c2)OCO3)n1CC(C)C`, the survival was 88% (inactive).

For `O=C(O)CCCc1nc2ccccc2s1`, the survival is 75% (inactive).

Turning to `CC(C)c1ccc(C2N3CC4(C)CN2CC(c2ccccc2)(C3)C4=O)cc1` (centres undefined), the survival was 80% (inactive).

Take `COc1ccc(CNC(=O)C(=O)Nc2cccc(C)c2C)cc1`: the survival is 61% (inactive).

In the case of `O=C(NCCc1ccc(F)cc1)C(=O)NCC(c1ccco1)S(=O)(=O)c1cccs1` (centres undefined), the survival is 66% (inactive).

As to `CCOC(=O)c1ccc(N2CCN(c3cccc(OC)c3)CC2)c(NC(=O)Nc2ccc(OCC)cc2)c1`, the survival is -5% (active).

For the molecule `Cc1ccc(C(=O)Nc2ccc(Br)cc2)cc1S(=O)(=O)NCc1ccccc1`, the survival is 83% (inactive).

As to `COc1ccc(-c2[nH]c(-c3ccc(O)cc3)nc2-c2ccccc2)cc1`, the survival is 3% (active).
